Test results taken from PubChem BioAssay (EPA / NIEHS).
The source made the active and inactive calls. The calls were made as follows: active = hit-call score of the fitted dose curve at least 0.9, where 1 is the maximum; inactive = score below 0.9.

Legend:
[1] = read-out: Monokine induced gamma interferon (MIG), CXCL9 (gene 4283); experiment: BSK_hDFCGF_MIG: BioMAP Diversity Plus: hDFCGF Assay for Monokine induced gamma interferon (MIG) Biomarker Activity (AID 2283063); details: primary human foreskin fibroblasts; actives raise or lower the signal
Procedure, shortened: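 MIG signal, determined by ELISA, reflects 24 h chemical exposure of human skin primary fibroblasts. DMSO serves as negative control and baseline.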

[2] = read-out: Plasminogen activator inhibitor-1 (PAI1), SERPINE1 (gene 5054); experiment: BSK_hDFCGF_PAI1: BioMAP Diversity Plus: hDFCGF Assay for Plasminogen activator inhibitor-1 (PAI1) Biomarker Activity (AID 2283066); details: primary human foreskin fibroblasts; actives raise or lower the signal
Procedure, shortened: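 Human foreskin fibroblasts in the hDFCGF system were dosed with compound for 24 h; PAI-1 was quantified by ELISA. Bidirectional curve fitting used DMSO as negative control and baseline.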

[3] = read-out: Intercellular Adhesion Molecule 1 (ICAM1), ICAM1 (gene 3383); experiment: BSK_KF3CT_ICAM1: BioMAP Diversity Plus: KF3CT Assay for Intercellular Adhesion Molecule 1 (ICAM1) Biomarker Activity (AID 2283067); details: primary human keratinocytes with fibroblasts; actives raise or lower the signal
Procedure, shortened: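 Dose the keratinocyte/fibroblast co-culture, wait 24 h, measure ICAM-1 by ELISA, then fit increases or decreases against DMSO. Cytotoxicity is checked in parallel cultures by SRB total-protein staining.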

[4] = read-out: Interferon-gamma inducible Protein 10 (IP10), CXCL10 (gene 3627); experiment: BSK_KF3CT_IP10: BioMAP Diversity Plus: KF3CT Assay for Interferon-gamma inducible Protein 10 (IP10) Biomarker Activity (AID 2283068); details: primary human keratinocytes with fibroblasts; actives raise or lower the signal
Procedure, shortened: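 Signal is secreted/surface IP-10 by ELISA in a human primary skin co-culture of keratinocytes and foreskin fibroblasts, taken 24 h post-dosing; DMSO served as negative control.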

[5] = BSK_KF3CT_SRB: Viability Assessment in the BioMAP Diversity Plus: KF3CT Assay (AID 2283069); details: primary human keratinocytes with fibroblasts;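 also: fitted for both signal gain and loss against DMSO baseline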
Procedure, shortened: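 Keratinocytes co-cultured with foreskin fibroblasts (human primary); chemical added, 24 h; fix 10% TCA, stain 0.1% SRB, A560. Bidirectional fit vs DMSO.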

[6] = read-out: Interleukin-1 alpha (IL1a), IL1A (gene 3552); experiment: BSK_KF3CT_IL1a: BioMAP Diversity Plus: KF3CT Assay for Interleukin-1 alpha (IL1a) Biomarker Activity (AID 2283070); details: primary human keratinocytes with fibroblasts; actives raise or lower the signal
Procedure, shortened: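 Chemicals were dosed onto co-cultured human keratinocytes and foreskin fibroblasts, IL-1a was quantified by ELISA at 24 h, and activity was fitted in both directions relative to DMSO controls.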

[7] = read-out: TIMP metallopeptidase inhibitor 2 (TIMP2), TIMP2 (gene 7077); experiment: BSK_KF3CT_TIMP2: BioMAP Diversity Plus: KF3CT Assay for TIMP metallopeptidase inhibitor 2 (TIMP2) Biomarker Activity (AID 2283071); details: primary human keratinocytes with fibroblasts; actives raise or lower the signal
Procedure, shortened: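 Human primary keratinocyte/foreskin fibroblast co-culture dosed with chemical and sampled at 24 h. TIMP-2 levels quantified by ELISA; bidirectional fitting against DMSO negative control as baseline.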

[8] = read-out: Transforming growth factor beta 1 (TGFb1), TGFB1 (gene 7040); experiment: BSK_KF3CT_TGFb1: BioMAP Diversity Plus: KF3CT Assay for Transforming growth factor beta 1 (TGFb1) Biomarker Activity (AID 2283072); details: primary human keratinocytes with fibroblasts; actives raise or lower the signal
Procedure, shortened: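 Human keratinocyte plus foreskin fibroblast primary co-culture, dosed with chemical for 24 h. TGF-b1 quantified by ELISA. Activity fitted bidirectionally against DMSO negative control as baseline.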

[9] = read-out: C-C motif chemokine 2 (Homo sapiens) (UniProt P13500); experiment: BSK_KF3CT_MCP1: BioMAP Diversity Plus: KF3CT Assay for Monocyte Chemoattractant Protein 1 (MCP1/CCL2) Biomarker Activity (AID 2283073); details: primary human keratinocytes with fibroblasts; actives raise or lower the signal
Procedure, shortened: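 Keratinocytes and foreskin fibroblasts were co-cultured, dosed with chemical, and sampled 24 h later. MCP-1 was quantified by ELISA, and the endpoint was analyzed with bidirectional fitting using DMSO as negative control.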

[10] = read-out: urokinase plasminogen activator (uPA), PLAU (gene 5328); experiment: BSK_KF3CT_uPA: BioMAP Diversity Plus: KF3CT Assay for urokinase plasminogen activator (uPA) Biomarker Activity (AID 2283075); details: primary human keratinocytes with fibroblasts; actives raise or lower the signal
Procedure, shortened: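 ELISA readout of uPA, analyzed for signal gain or loss relative to DMSO, from a human primary keratinocyte–foreskin fibroblast co-culture measured 24 h after chemical treatment.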

[11] = read-out: E-selectin (Homo sapiens) (UniProt P16581); experiment: BSK_LPS_Eselectin: BioMAP Diversity Plus: LPS Assay for Eselectin Biomarker Activity (AID 2283077); details: primary human HUVEC with PBMC; actives raise or lower the signal
Procedure, shortened: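 Signal of E-selectin, detected by ELISA, served as the endpoint; cells were umbilical vein endothelium with PBMC, read 24 h after treatment. DMSO defined baseline, and both increases and decreases were fitted.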

[12] = read-out: Interleukin-8 (IL8), CXCL8 (gene 3576); experiment: BSK_LPS_IL8: BioMAP Diversity Plus: LPS Assay for Interleukin-8 (IL8) Biomarker Activity (AID 2283078); details: primary human HUVEC with PBMC; actives raise or lower the signal
Procedure, shortened: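 Endothelial cells and PBMC from human donors are co-cultured, treated with chemicals and LPS, then assayed for IL-8 by ELISA after 24 h. Parallel SRB staining (0.1% SRB after 10% TCA fixation, 560 nm) flags cytotoxicity.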

[13] = read-out: Interleukin-1 alpha (IL1a), IL1A (gene 3552); experiment: BSK_LPS_IL1a: BioMAP Diversity Plus: LPS Assay for Interleukin-1 alpha (IL1a) Biomarker Activity (AID 2283080); details: primary human HUVEC with PBMC; actives raise or lower the signal
Procedure, shortened: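 Measured: IL-1 alpha via ELISA at 24 h in LPS-activated human umbilical vein endothelium–PBMC co-culture. Baseline: DMSO, bidirectional fitting.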

[14] = read-out: Monocyte Chemoattractant Protein-1 (MCP1), CCL2 (gene 6347); experiment: BSK_LPS_MCP1: BioMAP Diversity Plus: LPS Assay for Monocyte Chemoattractant Protein-1 (MCP1) Biomarker Activity (AID 2283081); details: primary human HUVEC with PBMC; actives raise or lower the signal;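 as to AC50: secreted MCP-1 protein quantified by ELISA in culture supernatant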
Procedure, shortened: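 LPS-stimulated HUVEC/PBMC co-culture; chemical, 24 h; MCP-1 by ELISA; bidirectional fit vs DMSO; cytotoxicity via SRB (0.1% stain, 10% TCA fix, 560 nm) in parallel wells.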

CD40, CD40 (gene 958) = experiment: BSK_LPS_CD40: BioMAP Diversity Plus: LPS Assay for CD40 Biomarker Activity (AID 2283076); details: primary human HUVEC with PBMC; actives raise or lower the signal
Procedure, shortened: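 CD40 signal, measured by ELISA, is fitted in both directions relative to DMSO vehicle. The system is an LPS-driven human vascular primary co-culture of endothelial cells and PBMC, sampled 24 h after compound addition.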

[15] = BSK_LPS_SRB: Viability Assessment in the BioMAP Diversity Plus: LPS Assay (AID 2283079); details: primary human HUVEC with PBMC;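 also: total protein by sulforhodamine B absorbance as a cytotoxicity measure; measured one day after compound addition; fitted in both directions against DMSO so loss or gain of signal counts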
Procedure, shortened: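 Overt cytotoxicity was gauged by sulforhodamine B total-protein staining in a primary human vascular endothelial and mononuclear cell co-culture 24 h post-dosing. Activity was fitted in both directions relative to DMSO.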

[16] = read-out: Vascular cell adhesion molecule 1 (VCAM1), VCAM1 (gene 7412); experiment: BSK_hDFCGF_VCAM1: BioMAP Diversity Plus: hDFCGF Assay for Vascular cell adhesion molecule 1 (VCAM1) Biomarker Activity (AID 2283065); details: primary human foreskin fibroblasts; actives raise or lower the signal;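 as to AC50: VCAM-1 protein level quantified by ELISA after 24 h chemical exposure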
Procedure, shortened: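 Cells are dosed, cultured for 24 h, then VCAM-1 is quantified by ELISA; signal increases and decreases are both fitted relative to DMSO.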

[17] = read-out: Matrix Metallopeptidase 9 (MMP9), MMP9 (gene 4318); experiment: BSK_KF3CT_MMP9: BioMAP Diversity Plus: KF3CT Assay for Matrix Metallopeptidase 9 (MMP9) Biomarker Activity (AID 2283074); details: primary human keratinocytes with fibroblasts; actives raise or lower the signal;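 as to AC50: MMP9 protein level quantified by ELISA in the co-culture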
Procedure, shortened: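 Human keratinocyte/foreskin fibroblast co-culture; compound added; 24 h; MMP-9 by ELISA; bidirectional fit vs DMSO baseline.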

Measured: AC50

E-selectin (Homo sapiens), sequence (P16581 whole entry, looked up): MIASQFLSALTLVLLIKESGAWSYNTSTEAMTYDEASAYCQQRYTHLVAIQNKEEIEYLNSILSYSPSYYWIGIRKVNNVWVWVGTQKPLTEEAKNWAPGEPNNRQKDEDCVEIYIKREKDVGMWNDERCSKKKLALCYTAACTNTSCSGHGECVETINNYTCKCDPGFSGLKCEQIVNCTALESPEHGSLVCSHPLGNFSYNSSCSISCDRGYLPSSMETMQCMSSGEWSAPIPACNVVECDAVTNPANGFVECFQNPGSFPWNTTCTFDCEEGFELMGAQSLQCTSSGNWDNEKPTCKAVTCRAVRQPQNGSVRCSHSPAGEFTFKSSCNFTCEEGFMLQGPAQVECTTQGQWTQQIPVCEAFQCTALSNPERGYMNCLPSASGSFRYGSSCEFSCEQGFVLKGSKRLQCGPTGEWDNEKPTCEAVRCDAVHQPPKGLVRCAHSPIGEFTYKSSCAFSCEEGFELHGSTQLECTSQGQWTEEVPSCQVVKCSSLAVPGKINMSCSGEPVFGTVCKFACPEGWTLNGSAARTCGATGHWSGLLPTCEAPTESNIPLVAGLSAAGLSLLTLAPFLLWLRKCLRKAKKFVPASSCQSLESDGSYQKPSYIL

CCCc1cc(=O)[nH]c(=S)[nH]1
not listed: CD40, CD40 (gene 958) | [15] | [16] | [17]
inactive: all other assays above

CC(=O)OCCOCCOCCOC(C)=O
not listed: [2] | [16] | [17]
inactive: all other assays above

CC1(C)NC(=O)NC1=O
not listed: CD40, CD40 (gene 958) | [17]
inactive: all other assays above

O=C(O)CCCCC(=O)O
not listed: [16]
inactive: all other assays above

Cc1ccc(C)c(O)c1C
not listed: [16] | [17]
inactive: all other assays above

CC(=O)C(C)=CC1C(C)=CCCC1(C)C (stereo not drawn)
not listed: [2] | CD40, CD40 (gene 958) | [15] | [16] | [17]
inactive: all other assays above

COc1cc(-c2nc(NC(=O)c3cc4cc(C)cc(C)c4n3CC(=O)O)sc2CCC2CCCCC2)c(OC)cc1Cl
active: [1] 1620 nM | [16] 317 nM | [2] 442 nM | [3] 3230 nM | [4] 1550 nM | [5] 1640 nM | [6] 4260 nM | [7] 1540 nM | [8] 1680 nM | [9] 1380 nM | [17] 1680 nM | [10] 1890 nM | CD40, CD40 (gene 958) 3160 nM | [11] 8510 nM | [12] 12200 nM | [13] 4690 nM | [14] 3250 nM
